The record followed here is publication PMC7862700, “An all-to-all approach to the identification of sequence-specific readers for epigenetic DNA modifications on cytosine”.

What all share (assay): DAPPL (digital affinity profiling via proximity ligation, sequencing); 10 mM Tris-HCl pH 7.5, 50 mM NaCl, 1 mM DTT, 4% glycerol, room temperature, 30 min; GST-TFs on glutathione beads, 16-mer random dsDNA library, 0.1% formaldehyde crosslink after washing; high values mean tight binding
The target of assay [1] is T1, FLI1 (Homo sapiens, UniProt Q01543 1-452).
T1 sequence: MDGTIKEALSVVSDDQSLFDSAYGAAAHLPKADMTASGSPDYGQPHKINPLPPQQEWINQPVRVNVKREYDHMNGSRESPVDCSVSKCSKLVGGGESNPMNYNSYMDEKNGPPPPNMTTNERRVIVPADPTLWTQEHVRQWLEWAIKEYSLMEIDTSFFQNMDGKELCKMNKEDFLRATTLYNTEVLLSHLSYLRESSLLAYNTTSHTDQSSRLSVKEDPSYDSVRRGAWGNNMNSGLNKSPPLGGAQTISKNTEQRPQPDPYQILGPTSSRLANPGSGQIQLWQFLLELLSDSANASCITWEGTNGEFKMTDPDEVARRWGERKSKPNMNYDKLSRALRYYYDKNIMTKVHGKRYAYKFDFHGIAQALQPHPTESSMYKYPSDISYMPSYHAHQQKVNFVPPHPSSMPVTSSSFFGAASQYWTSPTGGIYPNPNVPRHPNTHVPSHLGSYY
The following applies: protein: recombinant; tags: N-terminal GST; dsDNA, one strand shown. Summed up: (§1)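 Beads coated with glutathione captured GST-fused human transcription factors that had been expressed in yeast, and the factors were then given DNA barcodes and pooled with a tag-only sample. The pools were incubated with 200 nmole of a random double-stranded 16-mer DNA library in Tris/NaCl/DTT/glycerol buffer for 30 min at room temperature, washed, crosslinked with 0.1% formaldehyde and proximity-ligated with BsaI/T4 ligase at 37 °C for 1 h. PCR amplification and Illumina NextSeq500 sequencing came last. Binding signal is each hexamer's read frequency for a factor divided by its frequency for the tag-only sample.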

Assay [2] addresses T2, GABPA (Homo sapiens, UniProt Q06546 1-454).
T2 sequence: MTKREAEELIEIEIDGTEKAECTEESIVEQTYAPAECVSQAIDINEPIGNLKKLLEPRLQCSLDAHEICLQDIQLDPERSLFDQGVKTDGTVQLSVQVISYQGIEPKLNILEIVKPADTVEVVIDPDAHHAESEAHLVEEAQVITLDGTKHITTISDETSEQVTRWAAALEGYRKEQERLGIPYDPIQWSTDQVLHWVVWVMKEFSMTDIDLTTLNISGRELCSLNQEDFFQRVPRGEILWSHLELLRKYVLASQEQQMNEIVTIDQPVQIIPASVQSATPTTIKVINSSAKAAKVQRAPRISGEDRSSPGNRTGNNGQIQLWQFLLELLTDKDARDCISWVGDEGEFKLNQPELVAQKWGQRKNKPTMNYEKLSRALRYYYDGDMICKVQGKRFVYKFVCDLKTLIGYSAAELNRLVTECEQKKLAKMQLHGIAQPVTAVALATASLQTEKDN
The following applies: protein: recombinant; tags: N-terminal GST; dsDNA, one strand shown. Summed up: as §1

Assay [3] deals with T3, ERG (Homo sapiens, UniProt P11308 1-479).
T3 sequence: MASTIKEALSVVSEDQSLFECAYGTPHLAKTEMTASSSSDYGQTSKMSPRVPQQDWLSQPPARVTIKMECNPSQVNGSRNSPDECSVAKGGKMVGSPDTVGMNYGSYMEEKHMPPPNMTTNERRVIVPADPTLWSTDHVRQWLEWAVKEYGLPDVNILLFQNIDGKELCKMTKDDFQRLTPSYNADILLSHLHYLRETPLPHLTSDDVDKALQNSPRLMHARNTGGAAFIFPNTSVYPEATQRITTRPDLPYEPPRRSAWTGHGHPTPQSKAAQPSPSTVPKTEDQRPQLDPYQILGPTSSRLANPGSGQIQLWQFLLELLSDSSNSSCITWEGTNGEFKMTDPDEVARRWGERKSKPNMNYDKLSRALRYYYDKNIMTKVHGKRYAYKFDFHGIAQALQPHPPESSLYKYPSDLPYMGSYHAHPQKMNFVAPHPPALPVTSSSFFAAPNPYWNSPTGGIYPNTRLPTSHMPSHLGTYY
The following applies: protein: recombinant; tags: N-terminal GST; dsDNA, one strand shown. Put shortly: as §1

The target of assay [4] is ELF1 (Homo sapiens, UniProt P32519 1-619). As to conditions: protein: recombinant; tags: N-terminal GST; dsDNA, one strand shown. Put shortly:
as §1

Assay [5] deals with SPIB (Homo sapiens, UniProt Q01892 1-262). The following applies: protein: recombinant; tags: N-terminal GST; dsDNA, one strand shown. Summed up: as §1
The target of assay [6] is T4, ELK3 (Homo sapiens, UniProt P41970 1-407).
T4 sequence: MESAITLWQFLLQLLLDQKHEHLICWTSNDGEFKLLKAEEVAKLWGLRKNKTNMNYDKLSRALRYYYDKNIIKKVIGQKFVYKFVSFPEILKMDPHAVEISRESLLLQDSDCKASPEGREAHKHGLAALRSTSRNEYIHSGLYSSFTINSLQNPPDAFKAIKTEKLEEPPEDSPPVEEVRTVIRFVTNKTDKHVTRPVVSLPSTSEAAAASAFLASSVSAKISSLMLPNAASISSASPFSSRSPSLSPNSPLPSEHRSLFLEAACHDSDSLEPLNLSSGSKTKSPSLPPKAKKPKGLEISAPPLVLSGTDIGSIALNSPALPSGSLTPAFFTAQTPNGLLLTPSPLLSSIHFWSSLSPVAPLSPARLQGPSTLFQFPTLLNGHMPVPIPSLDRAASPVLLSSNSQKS
As to conditions: protein: recombinant; tags: N-terminal GST; dsDNA, one strand shown. Summed up:
as §1

Assay [7] has as its target ETV5 (Homo sapiens, UniProt P41161 1-510). The following applies: protein: recombinant; tags: N-terminal GST; dsDNA, one strand shown. Put shortly:
as §1

Assay [8] concerns the target HSF1 (Homo sapiens, UniProt Q00613 1-529). As to conditions: protein: recombinant; tags: N-terminal GST; chain copies: 3; dsDNA, one strand shown. Put shortly:
as §1

In assay [9] the target is T5, SPIC (Homo sapiens, UniProt Q8N5J4 1-248).
T5 sequence: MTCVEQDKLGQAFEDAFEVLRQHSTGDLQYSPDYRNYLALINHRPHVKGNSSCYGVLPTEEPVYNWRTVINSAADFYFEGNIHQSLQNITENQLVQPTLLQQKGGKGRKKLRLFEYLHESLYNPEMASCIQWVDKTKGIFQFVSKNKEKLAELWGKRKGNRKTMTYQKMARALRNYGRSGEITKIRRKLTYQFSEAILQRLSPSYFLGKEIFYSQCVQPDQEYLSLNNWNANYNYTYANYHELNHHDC
As to conditions: protein: recombinant; tags: N-terminal GST; dsDNA, one strand shown. Put shortly: as §1

Assay [10] has as its target ELF4 (Homo sapiens, UniProt Q99607 1-663). As to conditions: protein: recombinant; tags: N-terminal GST; dsDNA, one strand shown. Put shortly:
as §1

The target of assay [11] is T6, ETV2 (Homo sapiens, UniProt O00321 1-342).
T6 sequence: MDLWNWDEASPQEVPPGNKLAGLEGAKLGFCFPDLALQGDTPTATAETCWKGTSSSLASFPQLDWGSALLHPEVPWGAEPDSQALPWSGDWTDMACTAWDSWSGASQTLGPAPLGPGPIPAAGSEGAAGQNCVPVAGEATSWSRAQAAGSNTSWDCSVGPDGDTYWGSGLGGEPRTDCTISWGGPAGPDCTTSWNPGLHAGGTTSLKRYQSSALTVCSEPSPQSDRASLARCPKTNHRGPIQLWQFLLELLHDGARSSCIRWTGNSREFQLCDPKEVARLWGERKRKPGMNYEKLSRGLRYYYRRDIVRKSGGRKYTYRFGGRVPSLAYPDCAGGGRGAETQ
The following applies: protein: recombinant; tags: N-terminal GST; dsDNA, one strand shown. Put shortly:
as §1

Assay [12] concerns the target T7, ELF3 (Homo sapiens, UniProt P78545 1-371).
T7 sequence: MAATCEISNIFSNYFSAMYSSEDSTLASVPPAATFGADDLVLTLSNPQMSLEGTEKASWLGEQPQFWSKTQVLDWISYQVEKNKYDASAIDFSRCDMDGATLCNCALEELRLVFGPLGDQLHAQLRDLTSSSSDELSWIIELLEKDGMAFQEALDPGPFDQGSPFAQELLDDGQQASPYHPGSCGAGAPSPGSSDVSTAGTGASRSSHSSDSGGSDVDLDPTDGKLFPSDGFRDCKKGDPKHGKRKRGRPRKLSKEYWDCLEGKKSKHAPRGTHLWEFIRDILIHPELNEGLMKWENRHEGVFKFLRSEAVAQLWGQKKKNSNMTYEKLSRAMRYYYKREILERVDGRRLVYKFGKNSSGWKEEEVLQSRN
As to conditions: protein: recombinant; tags: N-terminal GST; dsDNA, one strand shown. Summed up: as §1

Assay [13] has as its target CRX (Homo sapiens, UniProt O43186 1-299). The following applies: protein: recombinant; tags: N-terminal GST; dsDNA, one strand shown. Put shortly:
as §1

Assay [14] has as its target T8, ELK1 (Homo sapiens, UniProt P19419 1-428).
T8 sequence: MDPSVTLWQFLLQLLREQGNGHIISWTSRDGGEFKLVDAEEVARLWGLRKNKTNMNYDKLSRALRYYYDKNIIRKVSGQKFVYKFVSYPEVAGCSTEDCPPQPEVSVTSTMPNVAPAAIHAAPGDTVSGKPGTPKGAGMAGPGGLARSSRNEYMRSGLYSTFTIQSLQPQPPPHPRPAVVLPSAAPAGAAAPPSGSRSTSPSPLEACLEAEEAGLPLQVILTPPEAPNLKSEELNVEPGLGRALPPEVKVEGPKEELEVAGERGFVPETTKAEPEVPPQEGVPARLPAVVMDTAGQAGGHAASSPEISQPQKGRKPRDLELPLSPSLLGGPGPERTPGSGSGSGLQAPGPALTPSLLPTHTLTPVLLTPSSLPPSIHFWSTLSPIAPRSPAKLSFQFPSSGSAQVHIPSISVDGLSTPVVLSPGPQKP
As to conditions: protein: recombinant; tags: N-terminal GST; dsDNA, one strand shown. Summed up:
as §1

Assay [15] addresses T9, EHF (Homo sapiens, UniProt Q9NZC4 1-300).
T9 sequence: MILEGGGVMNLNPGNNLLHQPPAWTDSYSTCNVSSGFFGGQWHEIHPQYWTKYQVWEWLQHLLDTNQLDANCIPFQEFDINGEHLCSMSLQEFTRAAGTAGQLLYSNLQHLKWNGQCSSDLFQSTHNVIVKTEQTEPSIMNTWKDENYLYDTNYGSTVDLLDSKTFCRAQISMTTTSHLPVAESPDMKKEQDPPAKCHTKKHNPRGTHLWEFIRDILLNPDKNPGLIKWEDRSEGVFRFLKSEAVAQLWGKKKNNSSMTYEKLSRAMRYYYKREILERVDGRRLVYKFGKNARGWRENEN
The following applies: protein: recombinant; tags: N-terminal GST; dsDNA, one strand shown. Put shortly:
as §1

The target of assay [16] is SPI1 (Homo sapiens, UniProt P17947 1-270). The following applies: protein: recombinant; tags: N-terminal GST; dsDNA, one strand shown. Put shortly:
as §1

The target of assay [17] is T10, FEV (Homo sapiens, UniProt Q99581 1-238).
T10 sequence: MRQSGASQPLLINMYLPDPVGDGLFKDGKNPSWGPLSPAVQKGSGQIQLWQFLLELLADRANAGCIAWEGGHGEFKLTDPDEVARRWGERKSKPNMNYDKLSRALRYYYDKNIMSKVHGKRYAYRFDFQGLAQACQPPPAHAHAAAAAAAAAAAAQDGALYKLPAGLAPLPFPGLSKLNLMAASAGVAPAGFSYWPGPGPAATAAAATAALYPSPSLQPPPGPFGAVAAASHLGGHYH
As to conditions: protein: recombinant; tags: N-terminal GST; dsDNA, one strand shown. Summed up: as §1

Assay [18] addresses ETV1 (Homo sapiens, UniProt P50549 1-477). As to conditions: protein: recombinant; tags: N-terminal GST; dsDNA, one strand shown. Summed up:
as §1

Sequence of SPIB (Q01892 whole entry): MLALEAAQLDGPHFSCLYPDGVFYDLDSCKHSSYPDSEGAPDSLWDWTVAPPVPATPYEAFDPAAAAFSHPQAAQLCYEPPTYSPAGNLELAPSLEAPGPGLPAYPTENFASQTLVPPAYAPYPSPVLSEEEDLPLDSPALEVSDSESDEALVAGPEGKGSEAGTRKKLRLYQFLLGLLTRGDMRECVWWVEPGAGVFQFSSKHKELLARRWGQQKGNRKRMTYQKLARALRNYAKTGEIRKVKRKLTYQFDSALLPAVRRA
Sequence of ETV5 (P41161 whole entry): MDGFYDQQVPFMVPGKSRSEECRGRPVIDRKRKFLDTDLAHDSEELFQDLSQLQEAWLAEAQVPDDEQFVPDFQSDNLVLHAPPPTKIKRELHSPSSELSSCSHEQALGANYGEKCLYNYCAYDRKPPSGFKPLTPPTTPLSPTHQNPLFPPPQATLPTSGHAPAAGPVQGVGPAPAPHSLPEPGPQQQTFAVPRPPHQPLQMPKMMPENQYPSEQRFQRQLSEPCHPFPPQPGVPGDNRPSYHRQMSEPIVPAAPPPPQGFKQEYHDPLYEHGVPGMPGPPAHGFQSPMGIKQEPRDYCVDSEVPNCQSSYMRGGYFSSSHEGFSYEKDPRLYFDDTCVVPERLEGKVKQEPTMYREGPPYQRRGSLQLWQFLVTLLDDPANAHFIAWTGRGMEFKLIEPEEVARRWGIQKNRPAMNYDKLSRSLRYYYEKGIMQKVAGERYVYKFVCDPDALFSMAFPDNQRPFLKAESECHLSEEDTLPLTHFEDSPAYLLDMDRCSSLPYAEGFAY
Sequence of HSF1 (Q00613 whole entry): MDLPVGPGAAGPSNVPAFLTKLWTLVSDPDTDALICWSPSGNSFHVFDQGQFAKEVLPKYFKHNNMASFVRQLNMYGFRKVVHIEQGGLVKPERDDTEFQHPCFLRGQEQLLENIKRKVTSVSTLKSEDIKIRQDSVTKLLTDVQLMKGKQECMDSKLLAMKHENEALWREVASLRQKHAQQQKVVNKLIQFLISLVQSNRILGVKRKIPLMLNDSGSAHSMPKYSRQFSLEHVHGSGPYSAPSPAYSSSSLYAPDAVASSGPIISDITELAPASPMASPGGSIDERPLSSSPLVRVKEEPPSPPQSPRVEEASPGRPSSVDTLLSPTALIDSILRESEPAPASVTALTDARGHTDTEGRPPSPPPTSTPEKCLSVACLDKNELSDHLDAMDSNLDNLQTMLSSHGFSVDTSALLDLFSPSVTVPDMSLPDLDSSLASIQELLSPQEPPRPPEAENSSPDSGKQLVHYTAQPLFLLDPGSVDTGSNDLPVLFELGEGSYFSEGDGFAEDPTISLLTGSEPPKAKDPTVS
Sequence of ELF1 (P32519 whole entry): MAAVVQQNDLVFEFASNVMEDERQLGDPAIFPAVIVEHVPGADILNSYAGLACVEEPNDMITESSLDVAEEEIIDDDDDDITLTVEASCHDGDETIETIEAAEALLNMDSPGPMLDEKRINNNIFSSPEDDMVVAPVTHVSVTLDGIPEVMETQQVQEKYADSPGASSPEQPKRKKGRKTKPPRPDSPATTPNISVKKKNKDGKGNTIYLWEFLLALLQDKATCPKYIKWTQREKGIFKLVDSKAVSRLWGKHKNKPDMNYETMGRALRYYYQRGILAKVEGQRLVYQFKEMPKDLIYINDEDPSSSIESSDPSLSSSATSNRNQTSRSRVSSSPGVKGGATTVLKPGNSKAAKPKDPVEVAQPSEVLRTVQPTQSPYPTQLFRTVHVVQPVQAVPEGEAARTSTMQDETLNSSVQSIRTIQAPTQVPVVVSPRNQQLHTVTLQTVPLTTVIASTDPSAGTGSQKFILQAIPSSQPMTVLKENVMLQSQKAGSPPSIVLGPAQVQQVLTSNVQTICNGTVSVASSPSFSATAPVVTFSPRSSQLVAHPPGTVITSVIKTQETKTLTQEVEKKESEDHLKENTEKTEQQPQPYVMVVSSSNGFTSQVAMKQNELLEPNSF
Sequence of ELF4 (Q99607 whole entry): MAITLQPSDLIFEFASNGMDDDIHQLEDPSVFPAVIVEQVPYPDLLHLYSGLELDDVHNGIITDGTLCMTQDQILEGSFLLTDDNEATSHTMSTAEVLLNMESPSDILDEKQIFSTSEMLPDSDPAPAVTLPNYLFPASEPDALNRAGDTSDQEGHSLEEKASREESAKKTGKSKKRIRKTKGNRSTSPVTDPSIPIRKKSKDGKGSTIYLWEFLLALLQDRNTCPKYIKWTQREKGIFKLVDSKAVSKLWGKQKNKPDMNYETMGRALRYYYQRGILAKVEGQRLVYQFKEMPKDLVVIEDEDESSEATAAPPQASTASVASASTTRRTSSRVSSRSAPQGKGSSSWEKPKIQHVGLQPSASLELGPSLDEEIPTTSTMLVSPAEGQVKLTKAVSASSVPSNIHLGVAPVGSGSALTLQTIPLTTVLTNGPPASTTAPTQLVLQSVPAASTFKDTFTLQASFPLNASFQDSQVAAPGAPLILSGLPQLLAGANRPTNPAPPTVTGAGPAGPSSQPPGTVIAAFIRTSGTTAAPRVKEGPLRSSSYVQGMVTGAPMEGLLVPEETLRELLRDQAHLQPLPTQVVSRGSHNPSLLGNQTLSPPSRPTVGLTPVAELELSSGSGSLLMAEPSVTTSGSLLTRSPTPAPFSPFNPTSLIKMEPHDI
Sequence of ETV1 (P50549 whole entry): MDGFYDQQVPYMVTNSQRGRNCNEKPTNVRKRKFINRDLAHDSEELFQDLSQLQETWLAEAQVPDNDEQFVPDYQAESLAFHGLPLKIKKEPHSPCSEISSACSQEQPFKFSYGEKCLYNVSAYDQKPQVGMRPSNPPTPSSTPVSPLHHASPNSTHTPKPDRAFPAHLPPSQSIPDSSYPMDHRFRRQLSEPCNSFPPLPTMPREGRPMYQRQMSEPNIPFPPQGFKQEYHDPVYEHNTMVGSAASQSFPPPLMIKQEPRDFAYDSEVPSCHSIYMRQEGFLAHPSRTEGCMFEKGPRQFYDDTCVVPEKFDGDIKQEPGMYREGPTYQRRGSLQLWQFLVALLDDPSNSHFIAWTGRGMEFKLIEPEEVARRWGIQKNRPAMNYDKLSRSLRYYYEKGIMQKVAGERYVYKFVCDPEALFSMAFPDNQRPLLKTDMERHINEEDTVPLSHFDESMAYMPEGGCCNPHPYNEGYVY
Sequence of CRX (O43186 whole entry): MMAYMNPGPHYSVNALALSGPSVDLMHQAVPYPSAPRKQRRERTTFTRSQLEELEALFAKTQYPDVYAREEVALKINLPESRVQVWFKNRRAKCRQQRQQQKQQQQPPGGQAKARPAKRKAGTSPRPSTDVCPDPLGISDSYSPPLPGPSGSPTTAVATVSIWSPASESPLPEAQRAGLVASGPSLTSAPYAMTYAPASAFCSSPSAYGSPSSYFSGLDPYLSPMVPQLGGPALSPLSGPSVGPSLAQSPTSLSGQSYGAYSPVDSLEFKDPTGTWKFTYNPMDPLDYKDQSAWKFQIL

Turning to TCTAGG, the binding signal in assay [1] is 1.12 fold enrichment (6-mer frequency, TF over GST control); in [2], 1.1 fold enrichment (6-mer frequency, TF over GST control); in assay [3] it was 1.02 fold enrichment (6-mer frequency, TF over GST control); in assay [4] it was 1.05 fold enrichment (6-mer frequency, TF over GST control); in [5], 1.11 fold enrichment (6-mer frequency, TF over GST control); in assay [6], 1.07 fold enrichment (6-mer frequency, TF over GST control). Further, the binding signal in assay [7] is 1.05 fold enrichment (6-mer frequency, TF over GST control); in assay [8] it was 1.7 fold enrichment (6-mer frequency, TF over GST control); in assay [9], 1.24 fold enrichment (6-mer frequency, TF over GST control); in [10] it was 1.13 fold enrichment (6-mer frequency, TF over GST control); in assay [11] it was 1.11 fold enrichment (6-mer frequency, TF over GST control); in assay [12], 1.07 fold enrichment (6-mer frequency, TF over GST control). The binding signal in [13] was 1.27 fold enrichment (6-mer frequency, TF over GST control).

For the sequence CACAAA, the binding signal in assay [1] is 1.06 fold enrichment (6-mer frequency, TF over GST control); in assay [14], 1.06 fold enrichment (6-mer frequency, TF over GST control); in assay [2], 1.12 fold enrichment (6-mer frequency, TF over GST control); in assay [3] it was 1.12 fold enrichment (6-mer frequency, TF over GST control); in [4], 1.13 fold enrichment (6-mer frequency, TF over GST control); in assay [15], 1.11 fold enrichment (6-mer frequency, TF over GST control). Moreover, the binding signal in assay [16] was 1.13 fold enrichment (6-mer frequency, TF over GST control); in [5], 1.04 fold enrichment (6-mer frequency, TF over GST control); in assay [6] it was 1.19 fold enrichment (6-mer frequency, TF over GST control); in [17], 1.09 fold enrichment (6-mer frequency, TF over GST control); in assay [7], 1.11 fold enrichment (6-mer frequency, TF over GST control); in [8], 1.02 fold enrichment (6-mer frequency, TF over GST control). Also, the binding signal in [9] was 1.07 fold enrichment (6-mer frequency, TF over GST control); in assay [10] it was 1.11 fold enrichment (6-mer frequency, TF over GST control); in assay [11] it was 1.09 fold enrichment (6-mer frequency, TF over GST control); in [12] it was 1.1 fold enrichment (6-mer frequency, TF over GST control); in [18], 1.03 fold enrichment (6-mer frequency, TF over GST control).
